Most compounds without a hit are left out; they make up all but 3.7% or so of the library.
ClpP mod = qHTS Assay for Activators of ClpP; purified B. subtilis ClpP, FRET peptide cleavage, 20 min; Potency, µM (titrated, usually from 57.5 µM); actives 1.9% (n = 340,000); active = well fitted falling curve with a large enough effect; inconclusive = small, poorly fitted or top-dose-only effect; inactive = no such curve, though single readings can be large or run the other way; note: the source files actives as falling curves though it sought activators and does not explain the sign; nearly all actives have a fitted effect of over 65% in size
Target sequence (P80244 whole entry, looked up): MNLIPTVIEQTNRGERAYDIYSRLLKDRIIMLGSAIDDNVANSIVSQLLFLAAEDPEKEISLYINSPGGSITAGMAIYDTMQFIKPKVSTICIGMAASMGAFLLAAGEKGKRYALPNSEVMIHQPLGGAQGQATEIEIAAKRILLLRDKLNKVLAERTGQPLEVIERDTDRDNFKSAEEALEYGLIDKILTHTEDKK
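FRET quenching reversal measured ClpP activation: 10 microg/mL B. subtilis ClpP at pH 8 with the FRET-FV decapeptide, read at 430 nm after 320 nm excitation. The 20-min minus 0-min signal was scaled between DMSO/no-enzyme wells and ADEP (5.8 microM final).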
p53 reactivation = qHTS assay for re-activators of p53 using a Luc reporter; H1299 p53-A138V BP100-luciferase reporter, luminescence, 24 h; Potency, µM (series often up to 92.2 µM), hits mostly activators; actives 0.063% (n = 320,000); note: nearly all actives have a fitted effect of over 45% in size
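p53-null H1299 cells stably carrying temperature-sensitive p53-A138V and a BP100-luciferase reporter were pinned with compounds (4-point, 1:5 series) and held 24 hrs at 37 deg C. Luminescence was read 10 min after detection reagent.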
A549 viability = Nrf2 qHTS screen for inhibitors: counterscreen for cytotoxicity; A549 ARE-Fluc cells, CellTiter-Fluor viability, 18-24 h; Potency, µM (doses to about 46 µM), hits mostly inhibitors; actives 0.16% (n = 390,000); AID 504648, 2011
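A549 ARE-Fluc cells in 5% FBS OPTI-MEM, 5000 cells/well, rested 2 h then exposed to compounds in concentration-response for 18-24 h at 37 °C. Viability by CellTiter-Fluor fluorescence (Ex 405/Em 525) after 30 min; luciferase luminescence (BugLite, 15 min, RT) read afterwards.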
Nrf2 ARE act = qHTS of Nrf2 Activators; AREc32 ARE-luciferase reporter (MCF7-derived line), luminescence, 24 h; Potency, µM (highest dose often 46.1 µM), hits mostly activators; actives 0.31% (n = 410,000); note: nearly all actives have a fitted effect of over 65% in size
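For detection, Steady-Glo was added and plates sat 30 min at RT; before that, AREc32_Fluc cells grown overnight in OPTI-MEM/5% FBS had been treated with 23 nL compound for 24 hr at 37 deg C.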
Nrf2 block = Nrf2 qHTS screen for inhibitors; A549 ARE-Fluc reporter, luciferase luminescence, 18-24 h; Potency, µM (top dose mostly 46 µM), most hits filed as inhibitors; actives 2.1% (n = 360,000); note: nearly all actives have a fitted effect of over 60% in size
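In this cell-based qHTS, ARE-driven firefly luciferase in A549 cells reports Nrf2 activity; the luminescent signal after BugLite lysis is the measured value, with a prior CellTiter-Fluor read for cell health.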
miR-21 act = qHTS Assay for Modulators of miRNAs and/orActivators of miR-21; HeLa miR-21 FLuc reporter, luciferase, 48 h; Potency, µM (doses to about 38.3 µM), most hits filed as activators; 340,000 tested, under 10 active;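 note: miR-21 action dims this reporter so a rising signal means less miR-21 action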
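HeLa cells endogenously expressing miR-21, stably carrying CMV-driven firefly luciferase with a downstream miR-21 binding site, 2000 cells/well. Titrations up to approximately 40 uM, 48 hours; luciferase luminescence read.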
Large screens that a line does not name were inactive. Unless noted, calls come from the whole dose curve; as a rule, active = well fitted curve in the direction sought with a large enough effect; inconclusive = small, poorly fitted or top-dose-only effect, or another doubt; inactive = no such curve, though single readings can be large; an effect the other way counts as inactive or inconclusive.

Cc1cc2c(NC3CCCCC3)ncnc2s1	Nrf2 block 12µM
COC(=O)c1[nH]c2c(c1C)C(=O)CC(c1ccc(OC)c(OC)c1)C2 (stereo not given)	Nrf2 block inconclusive
O=C1CC2(CCN(C(=O)c3ccccc3Br)CC2)Oc2ccccc21	ClpP mod 28µM (no result: miR-21 act)
CCOC(=O)CCC(=O)Nc1nnc2n1CCS2	none (no result: p53 reactivation, Nrf2 block)
CCCCC(=O)Nc1ccc(C)c(S(=O)(=O)N2CCCCCC2)c1	A549 viability inconclusive, Nrf2 block 16µM (no result: miR-21 act)
O=C(c1ccc([N+](=O)[O-])s1)N1CCN(c2ccccc2)CC1	A549 viability inconclusive, Nrf2 block 21µM
FC(F)(F)c1ccc(C2=Nc3ccccc3NC(c3cccs3)=N2)cc1	none (no result: p53 reactivation)
CC(C)C1N=C2c3ccccc3N=C(SCC(=O)NCc3ccccc3Cl)N2C1=O (stereo not given)	none (no result: p53 reactivation, Nrf2 block)
CCC(C)NC(=O)CSC1=Nc2ccccc2C2=NC(c3ccccc3)C(=O)N12 (stereo not given)	ClpP mod 16µM
CCNC(=O)Cn1c(-c2cccs2)cc2ccccc21	ClpP mod 28µM (no result: p53 reactivation)
O=C(Cn1c(C(F)(F)F)nc2ccccc21)c1ccc(Cl)cc1	Nrf2 block inconclusive
Oc1ccc(C2Nc3cccc4cccc(c34)N2)c(O)c1	ClpP mod 32µM, Nrf2 ARE act inconclusive
Cc1ccc(C(=O)NC(=S)NNC(=O)c2ccccc2)cc1	Nrf2 block inconclusive
N#C/C(=C\c1c(N2CCCCC2)nc2ccccn2c1=O)C(=O)NC1CCS(=O)(=O)C1 (stereo not given)	ClpP mod 4µM, Nrf2 block inconclusive
c1ccc2c3c(cc(N4CCOCC4)c2c1)OC1(N2CCOCC2)CCCCC1O3 (stereo not given)	ClpP mod 31.6µM, Nrf2 block inconclusive
CC(CNC(=O)Cn1c(-c2cccs2)cc2cc(Cl)ccc21)c1ccccc1 (stereo not given)	ClpP mod 25µM (no result: p53 reactivation)
CCOc1ccc(-c2cc(C(=O)Nc3ccc(C)c(NS(C)(=O)=O)c3)[nH]n2)c(C)c1	none (no result: p53 reactivation, A549 viability, Nrf2 block, miR-21 act)
COc1ccc(OC)c(CCNC(=O)CCn2c(=O)c3cccn3c3cccnc32)c1	ClpP mod inconclusive (no result: p53 reactivation)
COc1ccc(NC(=O)C2CCCN(S(=O)(=O)c3ccc4c(c3)CCCN4C(C)=O)C2)cc1 (stereo not given)	none
COc1ccc(Cn2c(SCc3ccc(C(=O)NCc4ccccc4F)cc3)nc3cccnc32)cc1	ClpP mod 32µM (no result: p53 reactivation)
CCC(c1nnnn1CC1CCCO1)N(CCCO)Cc1cc2cccc(C)c2[nH]c1=O (stereo not given)	none
Nc1cc(-c2ccccc2)ccc1O	ClpP mod 32µM, Nrf2 ARE act inconclusive
C#CCN(C1CCCC1)S(=O)(=O)C=C	none (no result: p53 reactivation, A549 viability, Nrf2 ARE act, Nrf2 block, miR-21 act)
COc1ccc(CCNC(=O)Cn2nnc(-c3ccc(Cl)cc3)n2)cc1OC	none (no result: p53 reactivation, Nrf2 block)
Cn1nnnc1Sc1ncnc2scc(-c3ccccc3C#N)c12	Nrf2 block inconclusive (no result: ClpP mod, p53 reactivation, Nrf2 ARE act, miR-21 act)
O=C1CC2(CCN(C(=O)c3ccc(Br)cc3)CC2)Oc2ccccc21	ClpP mod 32µM (no result: miR-21 act)
CC(=O)Nc1ccc(-c2ccnc3c2CC(C)(C(=O)Nc2cccc(C(C)=O)c2)O3)cc1 (stereo not given)	none (no result: p53 reactivation, A549 viability, Nrf2 block, miR-21 act)
CCOC(=O)c1[nH]c2ccc(OCC)cc2c1NC(=O)CN1CCC2(CC1)OCCO2	ClpP mod 25.1µM
CN(C(=O)COC(=O)c1nc(Cl)c(Cl)c(Cl)c1Cl)C1CCS(=O)(=O)C1 (stereo not given)	A549 viability inconclusive, Nrf2 ARE act 13µM, miR-21 act inconclusive
Cc1sc2ncnc(N3CCC(C(=O)Nc4cc(Cl)ccc4Cl)CC3)c2c1C	Nrf2 block inconclusive (no result: miR-21 act)
COc1ccccc1N1CCN(S(=O)(=O)CCNC(=O)C(c2ccccc2)c2ccccc2)CC1	none (no result: p53 reactivation, Nrf2 block)
Cc1ccc(C2=C(c3ccc([N+](=O)[O-])cc3)C(=O)OC2)cc1C	Nrf2 block 23µM
O=C(Cn1ccc2cc(S(=O)(=O)N3CCCCCC3)ccc21)NCCc1ccc(Cl)cc1	Nrf2 block 26µM (no result: p53 reactivation)
CN(C)Cc1c(C(=O)N/N=C/c2cccc(OCc3c(F)cccc3Cl)c2)nnn1-c1nonc1N	Nrf2 block 3.66µM
COc1ccc(C(=O)N(Cc2ccccc2)Cc2ccccc2)c(O)c1	Nrf2 block inconclusive (no result: ClpP mod, p53 reactivation, Nrf2 ARE act, miR-21 act)
O=C1CCCN2N=C(SCC(=O)Nc3cccc(C(F)(F)F)c3)SC2=N1	Nrf2 block 16µM (no result: ClpP mod)
C=CCNS(=O)(=O)c1nc(C)c(Cl)c(C)c1C#N	Nrf2 ARE act 11.2µM
CC(O)(c1cccc(F)c1)c1nc(-c2cccc3cccnc23)cs1 (stereo not given)	none (no result: p53 reactivation, A549 viability, Nrf2 block, miR-21 act)
Cc1cc(Oc2nc3ccccn3c(=O)c2/C=C(\C#N)C(=O)NC2CCS(=O)(=O)C2)ccc1Cl (stereo not given)	Nrf2 ARE act inconclusive (no result: ClpP mod)
Cc1ccc(-n2ncc3c(NC4CCCCCC4)ncnc32)cc1Cl	ClpP mod 32µM (no result: p53 reactivation, Nrf2 block)
CCN(CC)S(=O)(=O)c1ccc(OC)c(NC(=O)C(C)Oc2ccc3c(C)cc(=O)oc3c2)c1 (stereo not given)	ClpP mod 25µM, Nrf2 block inconclusive
COc1cc(-c2noc(CN3CCN(c4ccccc4)CC3)n2)cc(OC)c1OC	none (no result: p53 reactivation)
Cc1cc(C)c(Cn2cnc(-c3ccc([N+](=O)[O-])cc3)c2)c(C)c1	A549 viability inconclusive, Nrf2 block 21µM
COc1ccc(OC)c(C(c2nnnn2C2CCCC2)N2CCN(c3ccccc3F)CC2)c1 (stereo not given)	ClpP mod 25.1µM (no result: Nrf2 block)
COCc1nc(-c2ccc(-c3ccc(C)cc3)nc2OC)no1	ClpP mod 35.5µM
CCC(c1nnnn1Cc1ccc(F)cc1)N(CCCO)Cc1cc2cc3c(cc2[nH]c1=O)OCO3 (stereo not given)	ClpP mod 32µM (no result: Nrf2 block)
COc1ccc(S(=O)(=O)N(C)C)cc1NC(=O)C1CCN(c2ncnc3sc(C)c(C)c23)CC1	A549 viability inconclusive, Nrf2 block 12µM (no result: p53 reactivation, miR-21 act)
COc1cccc(-c2nc(-c3ccc(-c4ccccc4)nc3OC)no2)c1	ClpP mod 25.1µM, Nrf2 block inconclusive (no result: p53 reactivation)
Cc1cc(C)c(NC(=O)COc2ccc3c(C)cc(=O)oc3c2)c(C)c1	none (no result: p53 reactivation)
COc1ccccc1NC1=C(C)C(=O)CC1	Nrf2 block inconclusive
Cc1ccc(NC(=O)CCS(=O)(=O)c2ccccc2)cc1S(=O)(=O)N1CCCCCC1	Nrf2 block inconclusive (no result: ClpP mod, miR-21 act)
O=C(NCc1ccccc1Cl)C(=O)NCC(c1cccs1)S(=O)(=O)c1cccs1 (stereo not given)	none (no result: p53 reactivation, Nrf2 block)
COc1ccc(Cn2c(SCc3ccc(C(=O)NCc4ccc(C)cc4)cc3)nc3cccnc32)cc1	ClpP mod 32µM (no result: p53 reactivation)
Cc1ccc(NS(=O)(=O)c2ccc3c(c2)CCO3)cc1C	Nrf2 block inconclusive (no result: ClpP mod, p53 reactivation, Nrf2 ARE act, miR-21 act)

Screens: PubChem, National Center for Advancing Translational Sciences (NCATS)
